# Assay outcomes deposited in PubChem BioAssay by several laboratories.
# Compounds with a hit are over-represented: about 21% of the library has one in this group of screens.
# MRP-1 activ – MRP-1 activation; H69AR cells + doxorubicin, viability rescue, CellTiter-Glo; viability increase, % at 10 µM; hit rate 0.61% among 140,000; AID 799;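 active means viability gain under doxorubicin at or above a set limit, the compound median plus 3 SD, cut at about 4.7% in these data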;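 further: MRP-1 overexpressing cells given doxorubicin 25 µM after compound pretreatment; 18-22 h compound pretreatment then 72 h with doxorubicin before readout; 0% = doxorubicin-only wells and 100% = vehicle-treated cells without doxorubicin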
# CYP2C19 act – cytochrome P450 2C19 (human) activation. P33261. recombinant CYP2C19, luciferin-H EGE luminescence; hits give high values; 0 = fully inhibited enzyme, 1 = untreated enzyme. activation factor at 5 µM. 96,000 tested, under 10 active. AID 1025;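 active means activation factor of at least 2 at 5 µM in the primary screen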;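 further: 0 = wells with 2.5 mM tranylcypromine and 1 = vehicle-only wells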
# Target sequence (P33261 whole entry, looked up): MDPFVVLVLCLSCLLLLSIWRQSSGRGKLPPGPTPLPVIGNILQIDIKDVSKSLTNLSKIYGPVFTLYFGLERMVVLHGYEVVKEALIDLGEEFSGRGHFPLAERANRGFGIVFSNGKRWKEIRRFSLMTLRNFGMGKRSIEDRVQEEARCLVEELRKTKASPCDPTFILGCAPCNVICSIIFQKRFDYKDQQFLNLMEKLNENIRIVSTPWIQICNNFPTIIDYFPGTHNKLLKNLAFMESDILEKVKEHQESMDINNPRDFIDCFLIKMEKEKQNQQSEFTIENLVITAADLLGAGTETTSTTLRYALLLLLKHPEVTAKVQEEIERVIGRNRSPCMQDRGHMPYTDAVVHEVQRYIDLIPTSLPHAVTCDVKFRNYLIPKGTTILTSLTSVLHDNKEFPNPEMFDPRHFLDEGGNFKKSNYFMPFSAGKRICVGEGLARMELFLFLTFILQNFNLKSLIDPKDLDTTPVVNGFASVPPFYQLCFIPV
# CYP2C9 inh – inhibitors of human CYP2C9; P11712; CYP2C9 Supersomes, luciferin-H conversion, luminescence; inhibition, % at 5 µM; hit rate 20% among 96,000;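 active means blocking of liver enzyme CYP2C9 beyond about 50% at 5 µM, limit read from the data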
# CYP2C19 inhib – human CYP2C19 inhibition; AID 778; CYP2C19 Supersomes, luciferin-H EGE luminescence, 30 min; inhibition, % at 5 µM; hit rate 21% among 96,000; P33261;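 active means CYP2C19 inhibition above a set limit at 5 µM in the primary screen, cut at about 50% in these data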;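 further: plate controls were negative control wells for no effect and 2.5 mM tranylcypromine positive control for full effect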
# MRP resist rev – reverses drug resistance mediated by MRP; H69AR cells + 2 uM doxorubicin, CellTiter-Glo, 72 h; differential viability (reversal), % at 10 µM; hit rate 0.04% among 85,000;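 active means viability drop by adding the cancer drug above about 55%, with treated viability meeting a 40% cutoff, limit read from the data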;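 further: viability without doxorubicin minus viability with 2 µM doxorubicin for each compound; larger differential means the compound sensitizes cells more to doxorubicin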
# CYP2C9 act – increases human cytochrome P450 2C9 activity. AID 1024. P11712. hit rate 1.4% among 96,000. recombinant CYP2C9, luciferin-H conversion, luminescence; hits give high values; factor 1 = untreated enzyme, 0 = blocked. activation factor at 5 µM;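 active means activation factor of 2 or more for CYP2C9 at a 5 µM dose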;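 further: 0 = sulfaphenazole-blocked wells and 1 = vehicle-only wells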
# * marks the source's active call; other numbers are inactive results; nt = no result given.
SMILES,MRP-1 activ,CYP2C19 act,CYP2C9 inh,CYP2C19 inhib,MRP resist rev,CYP2C9 act
Cc1cc(C)nc(NC(=O)CSc2nc3ccccc3o2)n1,0,0.4,19,63*,-9,0.8
COc1ccc(NC(=O)CCNS(=O)(=O)c2cccc3nsnc23)cc1OC,-2,nt,nt,nt,5,nt
CC(C)NC(=O)CN1CCN(c2ncccn2)CC1,-1,0.9,8,10,5,0.9
O=C(Nc1ccccc1-c1nnn(CC(=O)N2CCCc3ccccc32)n1)c1ccco1,-2,0.5,90*,54*,3,0.1
O=C(CSc1ncnc2nc[nH]c12)N1CCOCC1,0,1.1,-12,-12,4,1.1
NS(=O)(=O)c1ccc(NCc2ccccc2OCc2ccc(F)cc2)cc1,-1,0.7,78*,31,nt,0.2
COc1ccc(C(OC(=O)c2cccs2)C(=O)NCC2CCCO2)cc1 (stereo not given),0,0.4,42,63*,nt,0.6
O=C(Oc1ccccc1)c1cccc(N2C(=O)CCC2=O)c1,0,0.3,51*,66*,-6,0.5
CCCCNC(=O)c1cc2c(-c3ccc(Cl)cc3)nn(C)c2s1,-1,0.6,59*,42,-13,0.4
Cc1cc(C)c2c(N)c(S(=O)(=O)Cc3ccccc3)sc2n1,-1,0,-197,99*,-18,3*
O=C(/C=C/c1c(Cl)cccc1Cl)NCCc1ccccc1,1,0.8,-167,20,nt,2.7*
O=C(O)c1ccccc1OCCOc1ccccc1C(=O)O,0,1.1,-18,-9,-8,1.2
Cc1cc(C(F)(F)F)nc(SCC(=O)Nc2cc(C)on2)n1,-2,0.5,0,52*,nt,1
O=C(OCC(=O)N1CCN(C(=O)c2ccco2)CC1)c1ccc(S(=O)(=O)N2CCCCC2)cc1,-1,1,60*,1,17,0.4
COc1ccccc1NC(=O)C1C2CCCCC21 (stereo not given),-1,0.6,-264,43,4,3.6*
CCOC(=O)c1c(-c2cccs2)csc1NC(=O)CN(CC)CC,-2,0.6,75*,38,26,0.2
O=C1CCCN1c1ccc(S(=O)(=O)NCCc2ccc(Cl)cc2)cc1,2,0.2,84*,80*,13,0.2
CCOC(=O)N1CCN(C(=O)COc2ccc(S(=O)(=O)Nc3ccc(OCC)cc3)cc2)CC1,-2,0.8,51*,22,-8,0.5
O=C(O)C1C2CCC(O2)C1C(=O)NCc1ccc(Cl)cc1 (stereo not given),-2,nt,nt,nt,nt,nt
CCOc1ccc(S(=O)(=O)Nc2ccccc2SC)c2cccnc12,-4,1,71*,3,-19,0.3
COc1ccccc1-c1nc2cc3ccccc3cc2nc1-c1ccccc1,-3,nt,nt,nt,nt,nt
O=c1[nH]c(Nc2ccc(F)cc2)cc2ccccc12,-1,0.1,78*,86*,nt,0.2
COc1ccc(S(=O)(=O)n2oc(=O)cc2-c2ccccc2)cc1OC,0,0,-91,97*,0,1.9
CC(C)COc1ccc(/C=C2/Sc3ccccc3C2=O)cc1,-4,0.7,31,30,nt,0.7
Nc1cccc(-c2nc3cc(S(=O)(=O)c4ccc5oc(-c6cccc(N)c6)nc5c4)ccc3o2)c1,3,0.8,37,23,nt,0.6
O=C(NC1CC2CCCC(C1)N2Cc1ccco1)NC12CC3CC(CC(C3)C1)C2 (stereo not given),0,1.2,-5,-20,19,1.1
COC(=O)c1cc(C(=O)Nc2nnc(C3CC3)s2)cc([N+](=O)[O-])c1,0,nt,nt,nt,nt,nt
COc1ccc(NC(=O)CN2CCN(CC(=O)Nc3ccc(OC)c(OC)c3)CC2)cc1,0,0.9,-8,11,5,1.1
C#CCn1cc(C=C2C(=O)c3ccccc3C2=O)c2ccccc21,-3,nt,nt,nt,nt,nt
Cc1cccc2cc(CN(CC3CCCO3)C(=S)NCc3ccco3)c(=O)[nH]c12 (stereo not given),-1,nt,nt,nt,nt,nt
